Bioassay records: PubChem, Broad Institute
This is a sample that favours compounds with a hit; in the whole collection about 6.7% have one here.
C diff growth: C. difficile growth inhibition. Clostridium difficile clinical isolate growth, OD600, 24 h; stronger effect = lower value. growth activity, negative = inhibition, % at 16 µg/mL (by protocol). actives 0.25% (n = 86,000). AID 1259249;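 active = mean growth activity at or below -80% and every replicate also at or below -80%; inconclusive = mean at or below -80% but some replicate above -80%; inactive = mean growth activity above -80%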;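 also: 0% = DMSO wells and -100% = levofloxacin 16 µg/mL wells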
T cruzi growth: inhibitors of T. cruzi proliferation; actives 5.9% (n = 77,000); T. cruzi beta-gal in NIH3T3, GalScreen luminescence, 90 h; inhibition, % at 8.34 µM;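 active = mean inhibition above about 93%, with at least 55% of replicates each passing it, limit read from the data, passing the limit was not always enough; inconclusive = only one of those two conditions holds; inactive = neither condition holds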
Pf Dd2 growth: blocks growth of Plasmodium falciparum Dd2 parasites; AID 1159554; actives 2.3% (n = 94,000); activity change, % at 10 µM; P. falciparum Dd2 growth, SYBR Green, 72 h; stronger effect = lower value; in the data active = activity change below about -80%; inconclusive = no clear call, values can overlap the other calls
Active calls of the source: *; ? = inconclusive; / = not tested or not shown; ! = a repeat was not active.

SMILES | C diff growth | T cruzi growth | Pf Dd2 growth
CO[C@@H]1CN(C)C(=O)c2cc(NC(=O)Nc3ccccc3F)ccc2OC[C@@H](C)N(Cc2ccccc2F)C[C@H]1C | -0.2 | 52.4 | -65.8
N#C[C@@H]1[C@H](c2ccc(C#CC3CCCC3)cc2)[C@H](CO)N1C(=O)Nc1ccc(F)cc1 | -3.9 | 88.1 | -67.0
COc1ccccc1CN1C[C@@H](C)[C@H](OC)CN(C)C(=O)c2cc(NC(=O)Nc3ccccc3OC)ccc2OC[C@H]1C | / | 20.3 | -89.4*
C[C@@H]1CN([C@@H](C)CO)C(=O)c2c(c3ccccc3n2C)-c2ccccc2CO[C@H]1CN(C)Cc1cccc(C(F)(F)F)c1 | 30.8 | / | -92.0*
C[C@H]1CCCCO[C@H](CN(C)C(=O)Nc2ccc(C(F)(F)F)cc2)[C@@H](C)CN([C@@H](C)CO)C(=O)c2cc(NC(=O)Nc3ccccc3)ccc2O1 | -3.3 | / | -83.2*
COCC#Cc1ccc2c(c1)O[C@@H](CN(C)S(=O)(=O)c1cccc(F)c1)[C@H](C)CN([C@H](C)CO)S2(=O)=O | -0.6 | 29.0 | -68.9
CN(C)C(=O)c1ccc(-c2ccc(C3[C@@H]4CN(Cc5ccc6c(c5)OCO6)C[C@H]3N4)cc2)cc1 (stereo partly drawn) | -5.2 | / | -81.7*!
N#C[C@@H]1[C@H](c2ccc(C#Cc3ccc(F)cc3)cc2)[C@@H](CO)N1C(=O)C1CCC1 | -20.5 | 92.6 | -35.3
O=C(Nc1ccc(Cl)c(Cl)c1)N[C@@H]1CC[C@@H](CCn2cc(C3CCCCC3)nn2)O[C@H]1CO | -1.1 | 48.4 | -15.7
COc1ccc(CN(C)C[C@@H]2OCCCC[C@@H](C)Oc3ccc(NC(=O)Nc4ccc(C(F)(F)F)cc4)cc3C(=O)N([C@@H](C)CO)C[C@@H]2C)cc1 | -43.3 | 76.9 | -58.3
COCC(=O)N(C)C[C@H]1Oc2cc(C3=CCCC3)ccc2S(=O)(=O)N([C@H](C)CO)C[C@@H]1C | -0.1 | / | 34.8
OC[C@@H]1[C@H](c2ccc(-c3cccnc3)cc2)[C@@H]2CN(CC3CCOCC3)CCCCN12 | -6.3 | 63.6 | -53.0
COc1ccc(S(=O)(=O)N2CCC3(CC2)CN(C(=O)CN(C)C)[C@@H](CO)c2c3c3ccc(OC)cc3n2C)cc1 | -3.8 | / | -88.3*
COc1ccc(CN2CC3(C2)CN(Cc2ccc4c(c2)OCO4)[C@@H](CO)c2[nH]c4cc(OC)ccc4c23)cc1 | -11.8 | / | -83.9*
CC=Cc1ccc2n(c1=O)C[C@@H]1[C@@H](CO)[C@H](C(=O)NCCc3cn(C)cn3)N(C(=O)C3CCC3)[C@H]21 (mixture of isomers) | -5.7 | 67.9 | /
CO[C@@H]1CN(C)C(=O)c2ccc(NC(=O)Nc3ccc4c(c3)OCO4)cc2OC[C@@H](C)N(C)C[C@H]1C | -2.7 | 5.4 | -61.6
O=C(C[C@@H]1CC[C@@H]2[C@H](COC[C@@H](O)CN2Cc2ccc3c(c2)OCO3)O1)N1CCOCC1 | / | -12.2 | 1.1
C[C@@H]1CCCCO[C@@H](CN(C)S(=O)(=O)c2ccc(F)cc2)[C@@H](C)CN([C@@H](C)CO)C(=O)c2cc(NC(=O)c3ccccc3)ccc2O1 | 1.3 | / | -69.8
C[C@@H]1CCCCO[C@H](CN(C)C(=O)Nc2ccc(F)cc2)[C@@H](C)CN([C@@H](C)CO)C(=O)c2cc(N(C)C)ccc2O1 | -1.6 | 50.8 | -42.0
COc1ccc2c3c([nH]c2c1)[C@@H](CO)N(Cc1ccccc1F)CC31CCN(C(=O)C2CC2)CC1 | 2.2 | / | -85.3*
Cc1ccc(-c2ccc(C3[C@@H]4CN(S(=O)(=O)c5ccc(C)cc5)C[C@H]3N4)cc2)cc1 (stereo partly drawn) | -96.9* | / | -21.1
C[C@H]1CN([C@@H](C)CO)C(=O)c2cccc(NS(=O)(=O)c3cccs3)c2O[C@H]1CN(C)CC1CCCCC1 | 10.2 | 19.2 | 36.2
C[C@@H]1CN([C@@H](C)CO)C(=O)c2c(c3ccccc3n2C)-c2ccccc2CO[C@@H]1CN(C)Cc1ccc2c(c1)OCO2 | 18.0 | / | -82.8*
C[C@@H]1CCCCO[C@@H](CN(C)S(=O)(=O)c2ccc(Cl)cc2)[C@@H](C)CN([C@H](C)CO)C(=O)c2cc(NC(=O)Nc3ccc(F)cc3)ccc2O1 | 16.8 | 68.3 | -80.0
C[C@@H]1CN([C@H](C)CO)C(=O)c2cc(N(C)C)ccc2O[C@@H](C)CCCCO[C@H]1CN(C)C(=O)Nc1ccc2c(c1)OCO2 | 1.6 | 33.9 | -23.6
